# Assay outcomes from PubChem.
# JMJD2A Tudor – inhibitors of human JMJD2A Tudor domain | 390,000 compounds, 4.4% hits | AID 504339 | AlphaScreen JMJD2A-Tudor / H3K4me3 peptide binding | Potency, µM (series often up to 114 µM), without a hit: at the top dose activity change, negative = inhibition, actives largely listed as inhibitors; note: % is set by controls: 0 for no effect and ±100 for the full control effect; nearly all actives have a fitted effect of over 50% in size
# G9a block – G9a (human) methyltransferase inhibition. Q96KQ7. Potency, µM (doses to about 102 µM), without a hit: at the highest dose activity, negative = inhibition, actives largely listed as inhibitors. G9a H3K9 monomethylation, AlphaScreen, 2 h. 350,000 compounds, 8.8% hits. AID 504332; note: % is set by controls: 0 for no effect and ±100 for the full control effect; nearly all actives have a fitted effect of over 75% in size
# Target sequence (Q96KQ7 913-1193 limits assumed): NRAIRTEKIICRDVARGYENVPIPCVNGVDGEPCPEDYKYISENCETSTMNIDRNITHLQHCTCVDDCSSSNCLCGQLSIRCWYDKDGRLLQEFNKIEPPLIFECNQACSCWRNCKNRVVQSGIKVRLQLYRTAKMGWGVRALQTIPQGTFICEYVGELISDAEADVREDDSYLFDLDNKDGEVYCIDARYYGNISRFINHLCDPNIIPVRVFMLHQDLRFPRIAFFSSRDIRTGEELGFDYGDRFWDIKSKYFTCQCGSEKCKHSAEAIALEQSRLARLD
#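 Enzyme 20 nM + cpd, 15 min RT; add b-H3K9 pep 500 nM / SAM 20 uM; 2 h RT; anti-H3K9me1 Ab 0.5 ug/mL + SA donor / anti-rabbit acceptor beads 20 ug/mL each, 10 min; AlphaScreen read.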
# Sfp PPTase inh – blocks B. subtilis Sfp PPTase activity; Q9F4F7; Biochemical Sfp PPTase activity, qHTS; Potency, µM, for inactives: largest response in the series, negative = inhibition, most hits filed as inhibitors; 310,000 compounds, 3.5% hits;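 note: the enzyme is Sfp with the accession as filed and its product quenches rhodamine fluorescence; 0% = enzyme reaction without inhibitor and -100% = no enzyme wells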
#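 Compounds were incubated with enzyme (final 15 nM) for 15 min at room temperature before substrate addition started the reaction. Fluorescence at 525 nm excitation, 598 nm emission was recorded immediately and after 30 minutes.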
# HP1b chromo inh – blocks HP1-beta chromodomain binding to methylated histone tails. P83916. Potency, µM (top dose mostly 114 µM), for inactives: at the highest dose activity change, negative = inhibition, most hits filed as inhibitors. 390,000 compounds, 0.56% hits. AID 540317. AlphaScreen HP1-beta / biotin-H3K9me3 peptide binding; note: nearly all actives have a fitted effect of over 70% in size
# Target sequence (P83916 whole entry, looked up): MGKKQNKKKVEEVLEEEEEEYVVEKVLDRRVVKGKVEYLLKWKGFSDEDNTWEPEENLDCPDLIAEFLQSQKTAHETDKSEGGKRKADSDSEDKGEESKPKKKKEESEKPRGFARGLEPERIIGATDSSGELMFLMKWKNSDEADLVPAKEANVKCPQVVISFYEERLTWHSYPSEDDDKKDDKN
#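 AlphaScreen: HP1-beta (50 nM) preformed 30 min with biotin-H3(1-18)K9me3 peptide (50 nM) in PBS pH 7.4, 0.01% Tween-20. Compound added for 30 min at RT, then streptavidin donor/nickel chelate acceptor beads (10 ug/mL) for 30 min.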
# BAZ2B block – inhibitors of human BAZ2B bromodomain | Q9UIF8 | AlphaScreen BAZ2B-H3K14Ac peptide displacement | Potency, µM (top dose mostly 114 µM), inactives show at the highest dose activity change, negative = inhibition, actives largely listed as inhibitors | 360,000 compounds, 4.4% hits; note: % is set by controls: 0 for no effect and ±100 for the full control effect; nearly all actives have a fitted effect of over 60% in size
#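 Compounds, titrated to a top concentration of 110 uM, were incubated 30 min at room temperature with preformed BAZ2B/acetyl-K14 H3 peptide complex (50 nM each). Proximity signal was measured by AlphaScreen after 20 min with beads.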
# The depositor's hits bear a star; ? = inconclusive; . = no result shown; [ ] = dose if it differs, or a comment. Compounds with a hit are over-represented: about 12% of the library has one in this group of screens. Calls come from the whole dose curve; as a rule, active = well fitted curve in the direction sought with a large enough effect; inconclusive = small, poorly fitted or top-dose-only effect, or another doubt; inactive = no such curve, though single readings can be large; an effect the other way counts as inactive or inconclusive. Potency is the fitted concentration of half-maximal effect.
SMILES,JMJD2A Tudor,G9a block,Sfp PPTase inh,HP1b chromo inh,BAZ2B block
COc1ccccc1C(=O)NC(=O)COC(=O)C1(C)CC1(Cl)Cl (configuration not stated),1%,24%[0.501 µM],.,43%,5%
COc1ccc(C(=S)N2CCOCC2)cc1OC(=O)c1ccc(C)cc1,?,45µM*,-1%,-20%,?
O=[N+]([O-])c1ccc(-c2csc3[n+]2CCS3)cc1,-14%,35µM*,11µM*,17%,1%
CC(=O)N/C(=C/C(C)C)c1ccccc1,-10%,10%[0.501 µM],.,54%,?
O=c1[nH]c2ccc(NC(=S)Nc3ccccc3Cl)cc2[nH]1,-6%,14µM*,50µM*,1%,-4%
C/C=C/CSc1nc2c(c(=O)[nH]c(=O)n2C)n1CCC,-11%,-12%[59 µM],11%,5%,.
O=C(CN1C(=O)NC(c2ccccc2)(c2ccccc2)C1=O)NC1CCCCC1,-1%,-14%[59 µM],.,31%,11%
O=C(CN1C(=O)C2CCCCN2c2ccc(C(=O)N3CCCC3)cc21)NCc1cccc(F)c1 (configuration not stated),-17%,1%[59 µM],.,10%[57 µM],-4%
Cc1cccc(N2CCN(C(=O)c3cc4ccc5cccnc5c4[nH]3)CC2C)c1 (configuration not stated),28µM*,?,.,-14%,28µM*
COc1cccc(CNC(=O)c2c[nH]n3c(=O)c(Cl)c(C)nc23)c1,-10%,45µM*,-13%,18%,-3%
COc1ccc(-c2nnc(SCC(=O)Oc3c(C)cccc3C)o2)cc1OC,-9%,?,.,78%,-26%
CCN(c1ccccc1)S(=O)(=O)c1ccc(Cl)c(NC(=O)CN(C)Cc2cccc(F)c2)c1,1%,.,.,34%,.
Cc1ccc(NC(=O)c2ccc3oc(=O)c(S(=O)(=O)c4ccccc4)cc3c2)cc1C,-13%,-3%[59 µM],.,9%,-10%
O=C1c2ccccc2C(=O)N1c1ccncc1,-6%,.,.,.,.
CNC(=S)N(CCc1c(C)[nH]c2ccccc12)Cc1ccco1,?,50µM*,13%,?,?
O=C(C=NNc1ccccc1)c1ccccc1,?,.,.,-22%,.
COc1cc(C(=S)N2CCCC2)cc(OC)c1OC,-18%,40µM*,50µM*,5%,-19%
COc1ccc2c(CNCCc3ccccc3OC)c(C(=O)O)n(Cc3ccc(F)cc3Cl)c2c1,?,?,.,-2%,?
C#CCOCCOCCOCCNc1nc(N2CCN(C(=O)[C@H]([C@@H](C)CC)n3cc([C@@H](N)CC(C)C)nn3)CC2)nc(N2CCN(C(=O)[C@H](Cc3cc4ccccc4[nH]3)n3cc([C@@H](N)C(C)CC)nn3)CC2)n1 (some centres not stated),.,2%[12.7 µM],-23%,.,50µM*
NC(=O)c1ccc(N2CCCCC2)c(N2C(=O)C3CC=CCC3C2=O)c1 (configuration not stated),-5%,1%[12.7 µM],7%,22%,50µM*
COc1ccc(OC)c(S(=O)(=O)N2CCN(Cc3ccccc3)CC2)c1,1%,.,8%,28%,-9%
Cn1cccc1Cc1nnc(SCC(=O)Nc2cccc(F)c2)n1CCc1ccccc1,-32%,45µM*,-25%,-11%,50µM*
CCOc1ccc(Nc2nc(N)nc(CN(C)C3CCCCC3)n2)cc1,20µM*,11%,-12%,32%,28µM*
O=C(O)CSc1cc(C(=O)c2ccccc2O)cn2c(=O)c3c(-c4ccccc4)csc3nc12,56µM*,?,?,-14%[57 µM],.
CC(=O)c1ccc(OCCCC(=O)NNC(=O)c2ccccn2)cc1,-4%,?,.,59%,6%
SMILES,JMJD2A Tudor,G9a block,Sfp PPTase inh,HP1b chromo inh,BAZ2B block
Cc1cc(=O)[nH]c(SCc2nnc(-c3ccccc3)o2)n1,-4%,7.9µM*,12%,31%,2%
CCOc1ccc(CCNC(c2nnc(-c3ccccc3)o2)c2ccccc2Cl)cc1OCC (configuration not stated),-21%,43%[59 µM],.,74%,2%
O=C(NCc1ccc(F)cc1)c1cc2ccccc2o1,1%,79µM*,14%,40%,-9%
CC(=O)N1CCN(CC(=O)NC(=O)Nc2ccc3c(c2)OCCO3)CC1,-11%,0%,.,13%,-4%
CCCOc1ccc(C(=O)NNC(=S)NC(=O)c2ccccc2[N+](=O)[O-])cc1,-29%,43%[0.501 µM],31%,7%,-8%
CC(C)C(=O)N1CCC(n2nccc2NC(=O)CCOc2ccccc2)CC1,-19%,4%[0.501 µM],12%,32%,-4%
O=C(NCCCN1CCN(c2ccccc2F)CC1)c1ccc2nc(N3CCCCC3)sc2c1,?,11µM*,.,-19%,-11%
O=C(NC1CCCCC1)/C(=N\O)c1ccccn1,?,50µM*,-8%,-1%,-31%
COc1cc(OC)c(-c2nn3c(-c4ccco4)nnc3s2)cc1OC,-33%,45µM*,3%,-22%,-8%
Fc1ccc2c(c1)[C@H]1OCC[C@H]1[C@@H](c1ccco1)N2,-25%,-33%[59 µM],7%,-4%,-19%
CCN1CCN(C(=O)c2ccc(-c3nc4ccccc4s3)s2)CC1,-12%,-43%,1%,13%,1%
c1cc(CNc2ccc3c(c2)OCO3)ccn1,?,35µM*,?,-54%,?
COc1ccccc1N1CCN(C(=O)c2c(-c3c(F)cccc3Cl)noc2C)CC1,-14%,.,4%,29%,-17%
COc1cc(O)c(C(CCN2CCN(c3ccccc3)CC2)c2ccc(N(C)C)cc2)c(OC)c1 (configuration not stated),10µM*,?,-9%,20µM*,7.9µM*
Cc1cc(C)c2c(=O)[nH]c(SCC(=O)c3ccc(C)c(C)c3)nc2n1,2%,50µM*,56µM*,24%,-13%
CCOC(=O)c1[nH]c2ccccc2c1NC(=S)Nc1cccc(C)c1,?,40µM*,-29%,-13%,?
CCOC(=O)c1cc2c(N)c(C(=O)c3cc(C#N)c(SC)nc3C)sc2nc1C,-10%,45µM*,40µM*,20%,7%
Cc1nc(=S)n(-c2ccccc2)[nH]1,7.1µM*,14µM*,?,43%,6%
Brc1ccc2c(c1)OCCOCCOc1cc(Br)ccc1OCCOCCOCCO2,3%,19%[59 µM],8%,61%,-1%
COc1cc(NC(=O)c2nccnc2C(=O)O)cc(OC)c1,40µM*,22µM*,-6%,16%,?
CSc1ccc(C(=O)C2CCCN(C(=O)c3nn(C)c(=O)c4ccccc34)C2)cc1 (configuration not stated),-33%,28µM*,16%,?,-14%
COC(=O)CSC1=C(C#N)C(c2ccc(Cl)cc2)C(C(=O)OC)C(=O)N1 (configuration not stated),-20%,45µM*,-15%,-15%,2%
O=[N+]([O-])c1cccc(Cl)c1CSc1ccccn1,-5%,45µM*,-13%,50%,?
CN1CCN(C(CNC(=O)C(=O)Nc2ccc3c(c2)OCO3)c2ccc(F)cc2)CC1 (configuration not stated),-24%,50µM*,.,-18%,7%
